Active and inactive are the calls of the source. How the source made its calls: active means hit-call score of the fitted dose curve at least 0.9, where 1 is the maximum; inactive means score below 0.9.

The term AC50 denotes the concentration at which the activity in the assay is half-maximal.

A short description of the test: ATG_SREBP_CIS: Attagene CIS-FACTORIAL HepG2 Assay for human Sterol Regulatory Element Binding (SREBP) (AID 2282962). The settings on record: HepG2 Attagene cis-factorial SREBP reporter, mRNA; actives raise or lower the signal. The method, then:
ATG_CIS is a cell-based, multiplexed-readout assay that uses HepG2, a human liver cell line, with measurements taken at 24 hours after chemical dosing in a 24-well plate.ATG_SREBP_CIS is one of 52 assay component(s) measured or calculated from the ATG_CIS assay. It is designed to make measurements of mRNA induction, a form of inducible reporter, as detected with fluorescence intensity signals by Reverse transcription polymerase chain reaction (RT-PCR) and Capillary electrophoresis technology.Data from the assay component ATG_SREBP_CIS was analyzed into 1 assay endpoint. This assay endpoint, ATG_SREBP_CIS, was analyzed with bidirectional fitting relative to DMSO as the negative control and baseline of activity. Using a type of inducible reporter, measures of mRNA for gain or loss-of-signal activity can be used to understand the reporter gene at the transcription factor-level as they relate to the gene SREBF1. Furthermore, this assay endpoint can be referred to as a primary readout, because this assay has produced multiple assay endpoints where this one serves a reporter gene function. To generalize the intended target to other relatable targets, this assay endpoint is annotated to the dna binding intended target family, where the subfamily is basic helix-loop-helix leucine zipper.
Human liver HepG2 cells are transiently transfected with multiple reporter transcription units (MRTUs) in 6-well plates using FuGene 6 reagent (Roche; 3 ml FuGene/1 mg DNA). The MRTU constructs are regulated by a cis-regulating element (promoter). […] A major difference between the CIS and TRANS system is that in CIS activities of endogenous TFs are measured, whereas the TRANS assay evaluates changes in activities of exogenous, chimeric NR-Gal4 proteins. […] At the end of 24 hour incubation, total RNA was isolated using TriZol reagent (Invitrogen). The isolated RNA is then reverse-transcribed using oligo(dT) primer and Mo-MLV reverse transcriptase (Invitrogen) with DNAse I (Ambion) treatment for 30 min. The one-tenth of the produced cDNA was amplified by PCR using Taq DNA polymerase (Invitrogen) and two reporter sequence-specific primers. The PCR products were fluorescently labeled by primer extension with 6-arboxyfluorescein (6-FAM) 5'-labeled reporter sequence-specific primer (2 min at 95 C, 20 s at 68 C and 10 min at 72 C) and these products were digested with 5U of HpaI (New England Biolabs) for 2h at 37 C. The fragments were purified using Qiaquick PCR columns (Qiagen), analyzed on an ABI 3130xL genetic analyzer (Applied Biosystems) with peak positions identified by using a set of X-rhodamine (ROX)-labeled MapMarker1000 molecular weight standards (BioVentures). The raw capillary electrophoresis data was processed using Attagraph software (Attagene).
On to `NNC(N)=S`, for which the call was inactive.

Consider `Cc1c([N+](=O)[O-])cc2c(c1[N+](=O)[O-])C(C)(C)CC2(C)C`, for which the AC50 is 7.71 µM (active).

`CSC(C)(C)C=NO`: the call was inactive.

As for `CC1=C(C(=O)Nc2ccccc2)S(=O)(=O)CCO1`, the call was inactive.

With `Oc1ccccc1Br`, the result was inactive.

Consider `CCCCCCCc1ccc(O)cc1`, for which the compound was classed as inactive.

Regarding `Cc1ccc(N)cc1N`, the result was inactive.

With `Nc1ccc([N+](=O)[O-])cc1Cl`, the compound was classed as inactive.

Regarding `CC(C)Nc1ccc(Nc2ccccc2)cc1`, the result was inactive.

Consider `CCOC(=O)c1ccccc1C(=O)OCC`, for which the call was inactive.

Consider `CC(C)(C)OOC(C)(C)C`, for which the compound was called inactive.

For `CCCCN(CCCC)N=O`, the compound was called inactive.

Take `O=NN1CCCC1`: the call was inactive.

Turning to `N#C/C=C/c1ccccc1`, the call was inactive.

Consider `O=C(O)C(Cl)Cl`, for which the compound was called inactive.

For `CCOS(=O)(=O)OCC`, the result was inactive.

Regarding `Oc1ccc(I)cc1`, the compound was called inactive.

`COC(=O)C(F)(F)C(F)(F)OC(F)(C(F)(F)F)C(F)(F)OC(F)=C(F)F` (stereo not given): the outcome was inactive.

`COP(N)(=S)OC`: the compound was classed as inactive.

In the case of `Cc1cc(C)c(C(=O)P(=O)(c2ccccc2)c2ccccc2)c(C)c1`, the AC50 is 41.1 µM (active).

Consider `O=C(O)C=CC(F)(C(F)(F)F)C(F)(F)F`, for which the result was inactive.

On to `CC(Cl)CN(C)C` (stereo not given), for which the compound was classed as inactive.

In the case of `Clc1ccc(Oc2ccccc2)cc1`, the compound was classed as inactive.

`CC(O)C(F)(F)C(F)(F)F` (stereo not given): the result was inactive.

For the compound `c1nc[nH]n1`, the call was inactive.

For the compound `CCC1(c2ccccc2)C(=O)N=C(O)NC1=O` (stereo not given), the compound was classed as inactive.

Consider `CCOP(=S)(Oc1ccc([N+](=O)[O-])cc1)c1ccccc1` (stereo not given), for which the AC50 was 27.2 µM (active).

For `COP(=O)(CCC(=O)NCO)OC`, the compound was called inactive.

`c1ccc2c(c1)sc1ccccc12`: the call was inactive.

For the compound `FC(F)(F)c1ccc(Cl)cc1`, the compound was called inactive.

Take `CO/N=C(/C(=O)OC)c1ccccc1COc1ccccc1C`: the call was inactive.

As to `CCCCc1ccccc1`, the outcome was inactive.

For the compound `O=C(O)C(F)(F)C(F)(F)C(=O)O`, the compound was called inactive.

For `Cn1[nH]nnc1=S`, the call was inactive.

Turning to `Cc1ccc(C(=O)Cl)cc1`, the compound was called inactive.

As to `CCCCOCC1CO1` (stereo not given), the call was inactive.

With `OCC(F)(F)OC(F)(F)C(F)(F)OC(F)(F)C(F)(F)OC(F)(F)F`, the compound was classed as inactive.

As for `O=C(CBr)OCc1ccccc1`, the compound was called inactive.

Turning to `ClC(Cl)c1ccccc1`, the result was inactive.

Take `COC(N)=O`: the compound was classed as inactive.

Source of the values: PubChem BioAssay (EPA / NIEHS).
